From paper PMC5540273 (PLoS ONE, 2017)
Where “and” joins values, the source holds several entries; their conditions need not be identical. Equal entries are not always repeated. Where two headings read alike, the source gives them in different places.

How the values were obtained:
RIPK5 = conditions: concentration: 1 μM, replicates: in singlicate; n = 1
ROCK1 = conditions: concentration: 1 μM, replicates: in singlicate, n = 1
ROCK2 = conditions: concentration: 1 μM, replicates: in singlicate, n = 1
ROS1 = conditions: concentration: 1 μM, replicates: in singlicate, n = 1
[1] = tested on: RPS6KA4(Kin.Dom.1-N-terminal); conditions: concentration: 1 μM, replicates: in singlicate, n = 1
[2] = tested on: RPS6KA4(Kin.Dom.2-C-terminal); conditions: concentration: 1 μM, replicates: in singlicate; n = 1
[3] = tested on: RPS6KA5(Kin.Dom.1-N-terminal); conditions: concentration: 1 μM, replicates: in singlicate, n = 1
[4] = tested on: RPS6KA5(Kin.Dom.2-C-terminal); conditions: concentration: 1 μM, replicates: in singlicate, n = 1
[5] = tested on: T1, RSK1(Kin.Dom.1-N-terminal); conditions: concentration: 1 μM, replicates: in singlicate, n = 1
T1 construct: gene RPS6KA1

[6] = tested on: T2, RSK1(Kin.Dom.2-C-terminal); conditions: concentration: 1 μM, replicates: in singlicate; n = 1
T2 construct: gene RPS6KA1

[7] = tested on: T3, RSK2(Kin.Dom.1-N-terminal); conditions: concentration: 1 μM, replicates: in singlicate, n = 1
T3 construct: gene RPS6KA3

[8] = tested on: T4, RSK2(Kin.Dom.2-C-terminal); conditions: concentration: 1 μM, replicates: in singlicate, n = 1
T4 construct: gene RPS6KA3

[9] = tested on: T5, RSK3(Kin.Dom.1-N-terminal); conditions: concentration: 1 μM, replicates: in singlicate, n = 1
T5 construct: gene RPS6KA2

[10] = tested on: T6, RSK3(Kin.Dom.2-C-terminal); conditions: concentration: 1 μM, replicates: in singlicate, n = 1
T6 construct: gene RPS6KA2

[11] = tested on: T7, RSK4(Kin.Dom.1-N-terminal); conditions: concentration: 1 μM, replicates: in singlicate; n = 1
T7 construct: gene RPS6KA6

[12] = tested on: T8, RSK4(Kin.Dom.2-C-terminal); conditions: concentration: 1 μM, replicates: in singlicate, n = 1
T8 construct: gene RPS6KA6

S6K1 = conditions: concentration: 1 μM, replicates: in singlicate, n = 1
SBK1 = conditions: concentration: 1 μM, replicates: in singlicate, n = 1
SGK2 = conditions: concentration: 1 μM, replicates: in singlicate, n = 1
SGK3 = conditions: concentration: 1 μM, replicates: in singlicate, n = 1
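Also: KINOMEscan kinase panel screen.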

COc1cc2c(cc1OC[C@@H](O)CO)ncc1c3ccc(C#N)cc3[nH]c21
%Inh (RIPK5): 7%
%Inh (ROCK1): 91.1%
%Inh (ROCK2): 96.9%
%Inh (ROS1): 0%
%Inh [1]: 0%
%Inh [2]: 9%
%Inh [3]: 0%
%Inh [4]: 26%
%Inh [5]: 33%
%Inh [6]: 17%
%Inh [7]: 80%
%Inh [8]: 0%
%Inh [9]: 11%
%Inh [10]: 11%
%Inh [11]: 88%
%Inh [12]: 18%
%Inh (S6K1): 40%
%Inh (SBK1): 71%
%Inh (SGK2): 0%
%Inh (SGK3): 38%

O=C(NCCNc1ccnc(Nc2ccc(F)cc2)n1)c1cc2ccccc2s1 [GSK1379874]
%Inh (RIPK5): 0%
%Inh (ROCK1): 29%
%Inh (ROCK2): 30%
%Inh (ROS1): 15%
%Inh [1]: 0%
%Inh [2]: 0%
%Inh [3]: 4%
%Inh [4]: 0%
%Inh [5]: 26%
%Inh [6]: 0%
%Inh [7]: 0%
%Inh [8]: 0%
%Inh [9]: 0%
%Inh [10]: 0%
%Inh [11]: 0%
%Inh [12]: 1%
%Inh (S6K1): 0%
%Inh (SBK1): 0%
%Inh (SGK2): 0%
%Inh (SGK3): 0%

COc1ccc(COc2cc(-n3cnc4ccccc43)sc2C(N)=O)cc1 [GSK1024304]
%Inh (RIPK5): 0%
%Inh (ROCK1): 9%
%Inh (ROCK2): 20%
%Inh (ROS1): 0%
%Inh [1]: 0%
%Inh [2]: 0%
%Inh [3]: 3%
%Inh [4]: 13%
%Inh [5]: 6%
%Inh [6]: 0%
%Inh [7]: 18%
%Inh [8]: 16%
%Inh [9]: 17%
%Inh [10]: 5%
%Inh [11]: 2%
%Inh [12]: 23%
%Inh (S6K1): 0%
%Inh (SBK1): 0%
%Inh (SGK2): 10%
%Inh (SGK3): 1%

CCCCCc1nc2c(N)ncnc2n1CCCCC [SKF-97255]
%Inh (RIPK5): 8%
%Inh (ROCK1): 90.1%
%Inh (ROCK2): 59%
%Inh (ROS1): 1%
%Inh [1]: 6%
%Inh [2]: 0%
%Inh [3]: 14%
%Inh [4]: 9%
%Inh [5]: 8%
%Inh [6]: 11%
%Inh [7]: 32%
%Inh [8]: 0%
%Inh [9]: 0%
%Inh [10]: 7%
%Inh [11]: 20%
%Inh [12]: 0%
%Inh (S6K1): 13%
%Inh (SBK1): 0%
%Inh (SGK2): 0%
%Inh (SGK3): 0%

CC(C)(CN)c1nc(-c2ccc(Cl)c(O)c2)c(-c2ccncc2)[nH]1.O=C(O)C(F)(F)F [SB-477794]
%Inh (RIPK5): 0%
%Inh (ROCK1; 1 µM): 28% and 43%
%Inh (ROCK2; 1 µM): 49% and 40%
%Inh (ROS1; 1 µM): 15% and 53%
%Inh ([1]; 1 µM): 0% and 23%
%Inh [2]: 0%
%Inh ([3]; 1 µM): 5% and 0%
%Inh ([4]; 1 µM): 7% and 36%
%Inh ([5]; 1 µM): 16% and 15%
%Inh [6]: 35%
%Inh ([7]; 1 µM): 0% and 11%
%Inh ([8]; 1 µM): 36% and 27%
%Inh ([9]; 1 µM): 6% and 2%
%Inh ([10]; 1 µM): 0% and 2%
%Inh [11]: 0%
%Inh ([12]; 1 µM): 90.6% and 89%
%Inh (S6K1; 1 µM): 43% and 37%
%Inh (SBK1; 1 µM): 5% and 6%
%Inh (SGK2; 1 µM): 2% and 0%
%Inh (SGK3; 1 µM): 0% and 7%

CCn1cnc2c(N)ncnc21 [GW345098]
%Inh (RIPK5): 38%
%Inh (ROCK1): 12%
%Inh (ROCK2): 22%
%Inh (ROS1): 0%
%Inh [1]: 5%
%Inh [2]: 25%
%Inh [3]: 0%
%Inh [4]: 0%
%Inh [5]: 7%
%Inh [6]: 11%
%Inh [7]: 0%
%Inh [8]: 14%
%Inh [9]: 0%
%Inh [10]: 24%
%Inh [11]: 0%
%Inh [12]: 26%
%Inh (S6K1): 17%
%Inh (SBK1): 0%
%Inh (SGK2): 22%
%Inh (SGK3): 0%

COCCNC(=O)c1ccc(-c2cc(C(=O)NC3CC3)cc(F)c2C)cc1 [GW868318]
%Inh (RIPK5): 38%
%Inh (ROCK1): 37%
%Inh (ROCK2): 47%
%Inh (ROS1): 5%
%Inh [1]: 36%
%Inh [2]: 6%
%Inh [3]: 18%
%Inh [4]: 21%
%Inh [5]: 21%
%Inh [6]: 18%
%Inh [7]: 40%
%Inh [8]: 29%
%Inh [9]: 16%
%Inh [10]: 0%
%Inh [11]: 41%
%Inh [12]: 0%
%Inh (S6K1): 29%
%Inh (SBK1): 48%
%Inh (SGK2): 20%
%Inh (SGK3): 21%

O=C(c1ccc(-c2cc(-c3c[nH]nc3-c3ccccn3)ccn2)cc1)N1CCOCC1 [GW812171]
%Inh (RIPK5): 22%
%Inh (ROCK1): 0%
%Inh (ROCK2): 24%
%Inh (ROS1): 0%
%Inh [1]: 6%
%Inh [2]: 0%
%Inh [3]: 0%
%Inh [4]: 0%
%Inh [5]: 14%
%Inh [6]: 0%
%Inh [7]: 31%
%Inh [8]: 0%
%Inh [9]: 0%
%Inh [10]: 0%
%Inh [11]: 9%
%Inh [12]: 24%
%Inh (S6K1): 13%
%Inh (SBK1): 0%
%Inh (SGK2): 0%
%Inh (SGK3): 16%

Nc1nccc(-c2c(-c3ccc(F)cc3)ncn2C2CCN(CC(F)(F)F)CC2)n1 [SB-236560]
%Inh (RIPK5): 13%
%Inh (ROCK1): 38%
%Inh (ROCK2): 49%
%Inh (ROS1): 14%
%Inh [1]: 0%
%Inh [2]: 0%
%Inh [3]: 0%
%Inh [4]: 0%
%Inh [5]: 0%
%Inh [6]: 27%
%Inh [7]: 14%
%Inh [8]: 35%
%Inh [9]: 13%
%Inh [10]: 35%
%Inh [11]: 0%
%Inh [12]: 56%
%Inh (S6K1): 0%
%Inh (SBK1): 0%
%Inh (SGK2): 0%
%Inh (SGK3): 3%

COc1ccc(Nc2nccc(N3CCC(NC(=O)Nc4cc(C)ccc4C)C3)n2)cc1 (centres unmarked) [GSK1379741]
%Inh (RIPK5): 0%
%Inh (ROCK1): 14%
%Inh (ROCK2): 0%
%Inh (ROS1): 0%
%Inh [1]: 0%
%Inh [2]: 0%
%Inh [3]: 8%
%Inh [4]: 19%
%Inh [5]: 6%
%Inh [6]: 0%
%Inh [7]: 0%
%Inh [8]: 0%
%Inh [9]: 18%
%Inh [10]: 0%
%Inh [11]: 0%
%Inh [12]: 0%
%Inh (S6K1): 11%
%Inh (SBK1): 0%
%Inh (SGK2): 0%
%Inh (SGK3): 0%
